Assay results: PubChem BioAssay (NCATS)
Values joined by “and” are separate entries in the source; they are usually repeats but may differ in a detail not shown here. Equal values may be shown once. Inconclusive results are not listed. Where a call stands in place of a potency, no number is given. Values without a mark were called inactive. Active and inactive are the calls of the source. Calls follow the shape of the dose curve; as a rule, active = well fitted curve in the direction sought with a large enough effect; inconclusive = small, poorly fitted or top-dose-only effect, or another doubt; inactive = no such curve, though single readings can be large; an effect the other way counts as inactive or inconclusive.

Key:
[1] = target: Cellular tumor antigen p53 (Homo sapiens) (UniProt P04637); experiment: Primary qHTS for small molecule compounds that upregulate eGFP-tagged delta133p53alpha (in N-terminal) cells. (AID 2060322); conditions: NCI-H358 eGFP-delta133p53alpha fluorescence, 24 h; activation: stronger effect = higher value; also: nearly all actives have a fitted effect of over 75% in size; also: potency is read from the fitted curve at half-maximal effect;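 as to activation: cells pre-induced with doxycycline then dosed without doxycycline; series mostly up to about 56 µM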
Chain of Cellular tumor antigen p53 (Homo sapiens) (P04637 whole entry, looked up): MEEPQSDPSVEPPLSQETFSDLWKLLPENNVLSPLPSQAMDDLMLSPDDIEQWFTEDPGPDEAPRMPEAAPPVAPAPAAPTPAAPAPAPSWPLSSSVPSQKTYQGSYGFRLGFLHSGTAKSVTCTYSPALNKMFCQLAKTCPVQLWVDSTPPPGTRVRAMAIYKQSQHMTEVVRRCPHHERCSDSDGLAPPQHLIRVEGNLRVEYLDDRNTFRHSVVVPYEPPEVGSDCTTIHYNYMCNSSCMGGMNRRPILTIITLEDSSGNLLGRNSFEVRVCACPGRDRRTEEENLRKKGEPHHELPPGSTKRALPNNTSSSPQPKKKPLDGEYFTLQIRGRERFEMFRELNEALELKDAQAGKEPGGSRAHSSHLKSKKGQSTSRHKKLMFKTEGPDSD
Outline: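 NCI-H358 cells pre-induced 24 h with 10 ng/ml doxycycline for eGFP-delta133p53alpha, plated dox-free and exposed 24 h at 37C to titrated compounds. Fixed, Hoechst-stained; gated GFP peak intensity by laser scanning cytometry, normalized to DMSO (0%) and 57.5 uM 5-azacytidine (100%).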

[2] = target: Aldehyde dehydrogenase, mitochondrial (Homo sapiens) (UniProt P05091); experiment: qHTS for Inhibitors of the Aldehyde Dehydrogenase Family (ALDH2) Primary screen (AID 2061308); also: nearly all actives have a fitted effect of over 55% in size
[3] = target: Retinaldehyde dehydrogenase 3 (Homo sapiens) (UniProt P47895); experiment: qHTS for Inhibitors of the Aldehyde Dehydrogenase Family (ALDH1A3) Validation screen (AID 2061312); also: nearly all actives have a fitted effect of over 45% in size
[4] = target: Retinaldehyde dehydrogenase 3 (Homo sapiens) (UniProt P47895); experiment: qHTS for Inhibitors of the Aldehyde Dehydrogenase Family (ALDH1A3) Primary screen (AID 2061315)

| SMILES | activation [1] | Potency [2] | Potency [3] | Potency [4] | Potency [1] |
| --- | --- | --- | --- | --- | --- |
| OC1(c2ccc(Cl)cc2)c2ccccc2C2=NCCN21 (stereo not given) | 6.21% | inactive | inactive | inactive | – |
| Cc1cccc(NC(=O)N[C@@H]2N=C(c3ccccc3)c3ccccc3N(C)C2=O)c1 | -11% | inactive | inactive | inactive | – |
| Cc1ccc2c(c1)[C@H]1CN(C)CC[C@H]1N2C(=O)CSc1nnnn1-c1ccc(Cl)cc1 | -6.68% | inactive | inactive | inactive | – |
| CC(=O)NCCCOc1ccc(C(=O)N2CCC(N3C(=O)CCc4ccccc43)CC2)cc1 | -10.5% | inactive | inactive | inactive | – |
| CN1C(=O)[C@@H](Cc2c[nH]c3ccccc23)N=C(c2ccccc2F)c2ccccc21 | 15.8% | inactive | inactive | inactive | – |
| NC(=O)c1ncn2c1CN=C(c1ccccc1Br)c1cc(F)ccc1-2 | -14.3% | inactive | inactive | inactive | – |
| CCCCCn1cc(C(=O)Oc2cccc3cccnc23)c2ccccc21 | -4.77% | inactive | inactive | inactive | – |
| C1=C2CCCN[C@H]2[C@@H]2C[C@H]1[C@H]1CCCCN1C2 | -9.55% | inactive | inactive | inactive | – |
| CC(C)[C@@H](CN1CC[C@@](C)(c2cccc(O)c2)[C@@H](C)C1)NC(=O)[C@H]1Cc2ccc(O)cc2CN1 | 29.1% | inactive | inactive | inactive | – |
| CCOC(=O)C1(CCc2ccccc2)CCN(Cc2ccc(NC(C)=O)cc2)CC1 | -12.4% | inactive | inactive | inactive | – |
| Cc1ccccc1CN1CCC(N2CCC(n3c(=O)[nH]c4ccccc43)CC2)CC1 | -15.8% | inactive | inactive | inactive | – |
| CN1[C@@H]2CC[C@H]1CC(OC(=O)C1C=Nc3ccccc31)C2 (stereo not given in full) | -7.64% | inactive | inactive | inactive | – |
| COc1ccc2[nH]c(-c3ccccc3)c(CCN(C)C)c2c1 | -11% | inactive | inactive | inactive | – |
| Clc1ccc(OCC2=NCCN2)cc1Cl | -0.955% | inactive | inactive | inactive | – |
| CC[C@H](O)[C@@H](C)[C@H]1O[C@@H]1C[C@H](C)/C=C/C=C(\C)[C@H]1OC(=O)C[C@H](O)CC[C@@](C)(O)[C@@H](OC(C)=O)/C=C/[C@@H]1C | – | inactive | inactive | inactive | 67.5 nM (active) |
| Cc1ccc(-n2nccn2)c(C(=O)N2CCN(c3nc4cc(Cl)ccc4o3)CCC2C)c1 (stereo not given) | -12.4% | inactive | inactive | inactive | – |
| Cc1c(Cl)cccc1S(=O)(=O)Nc1nc(CC(=O)N2CCN(C)CC2)cs1 | -6.21% | inactive | inactive | inactive | – |
| Cc1cn(C[C@H](N)C(=O)O)c(=O)n(Cc2cc(-c3ccccc3)sc2C(=O)O)c1=O | 8.11% | inactive | inactive | inactive | – |
| N#Cc1ccccc1-c1cc(-c2ccccn2)cn(-c2ccccc2)c1=O | 10.5% | inactive | inactive | inactive | – |
| O=C(N1CCOCC1)N1CCN(c2ccc(Cl)cc2)CC1 | 10% | inactive | inactive | inactive | – |
| CCCCCn1cc(C(=O)Cc2ccccc2OC)c2ccccc21 | 3.34% | inactive | inactive | inactive | – |
| O=C(NCCN1CCC2(CC1)C(=O)NCN2c1cccc(F)c1)c1ccc(F)c(F)c1 | 18.1% | inactive | inactive | inactive | – |
| CCCCN1[C@@H]2CC[C@H]1CC(OC(c1ccc(F)cc1)c1ccc(F)cc1)C2 (stereo not given in full) | 2.39% | inactive | inactive | inactive | – |
| N#Cc1ccc([C@H]2CCCC[C@H]2O)cc1C(F)(F)F | 11% | inactive | inactive | inactive | – |
| C[C@H]1CN(Cc2ccc(CC(=O)N3CCC(Nc4cccc(F)c4)CC3)cc2)CCN1 | -12.4% | inactive | inactive | inactive | – |
| O=C(N1CCCCC1Cc1ccccc1)n1cc(-c2ccc(-c3ccccc3)cc2)nn1 (stereo not given) | 1.43% | inactive | inactive | inactive | – |
| CCOC(=O)c1cncn1C(C)c1ccccc1 (stereo not given) | 10% and 2.86% | inactive | inactive | inactive | – |
| CC(C)N(CCNC(=O)CN1CCCC1=O)C(C)C | -9.94% and -3.34% | inactive | inactive | inactive | – |
| CC(N)Cc1c[nH]c2ccccc12 (stereo not given) | 12.4% | inactive | inactive | inactive | – |
| CN=C(NS(=O)(=O)c1ccc(Cl)cc1)N1C[C@H](c2ccccc2)C(c2ccc(Cl)cc2)=N1 | 1.91% | inactive | inactive | inactive | – |
